This is a sample that favours compounds with a hit; in the whole collection about 3.7% have one here.
GDH-TPI inh = GDH-TPI coupled enzyme inhibition counter-screen | 1.2% of 360,000 active | AID 588335 | GDH-TPI coupled enzyme counterscreen, NADH absorbance | inhibition, % at 4.8 µM; in the data active = inhibition above about 30%;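 note: 0% = DMSO wells and 100% = wells lacking the enzyme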
Rv3671c protease = inhibits the M. tuberculosis serine protease Rv3671c; P9WHR9; inhibition, % at 5.96 µM; 0.048% of 320,000 active; AID 2606; in the data active = inhibition above about 38%;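 note: extracellular domain of Rv3671c used as enzyme; 0% = enzyme with DMSO and 100% = no enzyme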
Target sequence (P9WHR9 whole entry, looked up, the tested form may be a part): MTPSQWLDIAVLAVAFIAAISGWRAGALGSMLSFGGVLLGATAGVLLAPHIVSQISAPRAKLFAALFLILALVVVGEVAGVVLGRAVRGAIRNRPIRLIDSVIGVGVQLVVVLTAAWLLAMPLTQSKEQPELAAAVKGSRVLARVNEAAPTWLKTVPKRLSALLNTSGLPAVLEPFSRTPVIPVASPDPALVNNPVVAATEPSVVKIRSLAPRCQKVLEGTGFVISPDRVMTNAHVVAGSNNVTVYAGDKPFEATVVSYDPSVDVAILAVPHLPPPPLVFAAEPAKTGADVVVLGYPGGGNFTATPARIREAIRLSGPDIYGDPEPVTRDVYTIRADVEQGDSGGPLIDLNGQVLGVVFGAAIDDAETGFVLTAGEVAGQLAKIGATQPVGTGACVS
FadD28 FP inh = blocks FadD28 binding to the bisubstrate probe | 0.22% of 360,000 active | inhibition, % at 12.5 µM | fluorescence polarization; in the data active = inhibition above about 8.5%, passing the limit was not always enough; inconclusive = no clear call, values can overlap the other calls
Mtb UGM inh = inhibitors of M. tuberculosis UDP-galactopyranose mutase. P9WIQ1. 0.06% of 320,000 active. inhibition, % at 10 µM. AID 504406. purified UGM, fluorescence polarization probe displacement; in the data active = inhibition above about 10%, passing the limit was not always enough; inconclusive = no clear call, values can overlap the other calls
Mtb FBA inh = inhibits M. tuberculosis FBA enzyme; P9WQA3; purified M. tuberculosis FBA, fluorescence read-out; inhibition, % at 1 µM; 2.3% of 360,000 active; AID 588726; in the data active = inhibition above about 27%;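 note: 0% = vehicle and 100% = reference inhibitor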
Mtb bLac sens = beta-lactam sensitization of Mtb H37Rv; inhibition, % at 25 µM; 0.27% of 330,000 active; AID 434955; M. tuberculosis H37Rv growth with meropenem, percent inhibition; call rule not given here;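 note: growth measured after seven days incubation then overnight dye step; 0% = bacteria only wells and 100% = bacteria with antibiotic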
* = called active by the depositor.

For CN(CCc1ccccc1)C(CCc1ccccc1)C(=O)Nc1ccc2c(c1)OCCO2 (configuration not stated) the results were FadD28 FP inh 0.0 and Mtb FBA inh -0.8.
C(=N\NC1=NCCCCC1)/c1c[nH]c2ccccc12 was read as GDH-TPI inh 38.7*, Rv3671c protease 0.5, FadD28 FP inh -0.9, Mtb UGM inh 1.4, Mtb FBA inh -3.9 and Mtb bLac sens -15.0.
For COc1ccc(-c2ccc3[nH]c4c(c3c2)CCN2C(=O)[C@@H]([C@H](C)O)[C@@H](N(C)C(=O)Nc3cc(Cl)cc(Cl)c3)C[C@@H]42)cc1 the results were GDH-TPI inh 20.4, FadD28 FP inh 40.6* and Mtb FBA inh 1.6.
`Cc1ccc(S(=O)(=O)N2C[C@H]3[C@H]4C(=O)N(c5ccccc5)C(=O)[C@H]4C[C@H](OC(=O)Nc4cccs4)[C@@]3(O)C2)cc1` gave GDH-TPI inh 5.7, FadD28 FP inh 1.3 and Mtb FBA inh 2.1.
Screening Cc1onc(-c2ccccc2)c1C(=O)NC(=S)NNC(=O)c1ccncc1 returned GDH-TPI inh 13.3, Rv3671c protease 15.1, FadD28 FP inh 0.0, Mtb UGM inh -1.2, Mtb FBA inh 4.1 and Mtb bLac sens 96.0.
Screening CC(=O)NC(c1cccc(F)c1)c1nc(-c2cccs2)cs1 (configuration not stated) returned GDH-TPI inh 0.9, FadD28 FP inh -5.2 and Mtb FBA inh -3.4.
CN(N=Nc1cccc([N+](=O)[O-])c1)c1ccccc1 was read as GDH-TPI inh 4.0, Rv3671c protease -4.6, FadD28 FP inh -0.7, Mtb UGM inh -0.6, Mtb FBA inh 0.6 and Mtb bLac sens 34.4.
`O=C(/C=C/c1ccco1)NC(=S)NNC(=O)c1ccco1` gave GDH-TPI inh 43.4*, Rv3671c protease 0.4, FadD28 FP inh 0.8, Mtb UGM inh 2.4, Mtb FBA inh 1.0 and Mtb bLac sens 6.6.
`CCC(C)n1c(O)c(C=NCc2cccnc2)c(=O)[nH]c1=S` (configuration not stated) gave GDH-TPI inh 29.8, Rv3671c protease 0.1, FadD28 FP inh -0.8, Mtb UGM inh 4.2, Mtb FBA inh -1.7 and Mtb bLac sens 3.2.
Screening CCOC(=O)c1c(-c2ccc(OC)cc2)cn2ccccc12 returned GDH-TPI inh 3.5, Rv3671c protease 7.4, FadD28 FP inh -1.7, Mtb UGM inh 0.4, Mtb FBA inh 26.1 and Mtb bLac sens -5.5.
`CC(C)c1ccc(NC(=O)C(=O)C2C(=O)Nc3ccccc32)cc1` (configuration not stated) gave GDH-TPI inh 7.2, Rv3671c protease 4.3, FadD28 FP inh 14.6*, Mtb UGM inh -0.5, Mtb FBA inh 6.5 and Mtb bLac sens 20.5.
For CCC1(c2ccccc2)NC(=O)N(CC(=O)Nc2ccc3c(C)cc(=O)oc3c2)C1=O (configuration not stated) the results were GDH-TPI inh 20.9, Rv3671c protease -11.4, FadD28 FP inh -1.4, Mtb UGM inh -0.3, Mtb FBA inh 198.1* and Mtb bLac sens -2.7.
Screening Cc1ccsc1C(=O)OCC(=O)NC1CCCC(C)C1C (configuration not stated) returned GDH-TPI inh 0.9, Rv3671c protease -3.4, Mtb UGM inh 1.9, Mtb FBA inh 6.3 and Mtb bLac sens -5.2.
For Cc1nn(-c2ccccc2)c(-c2ccccc2[N+](=O)[O-])c1CC#N the results were FadD28 FP inh -2.6 and Mtb FBA inh 0.9.
For NNc1ccc([N+](=O)[O-])c2[nH][nH]c(=O)c12 the results were GDH-TPI inh 7.1, FadD28 FP inh 16.0* and Mtb FBA inh -4.8.
For CCN(CC)CCNc1ncnc2c1sc1nc(N3CCOCC3)c3c(c12)CCCC3 the results were GDH-TPI inh 34.8*, Rv3671c protease -10.2, FadD28 FP inh -0.1, Mtb UGM inh -1.8, Mtb FBA inh 1.2 and Mtb bLac sens 38.3.
`CC(C)C[C@H](NC(=O)CCCn1nnc2ccccc2c1=O)C(=O)O` gave GDH-TPI inh 58.9*, Rv3671c protease 0.7, FadD28 FP inh 0.2, Mtb UGM inh 1.3, Mtb FBA inh -0.5 and Mtb bLac sens 1.9.
CCN(CC)c1ccc(/C=N/NC(=O)c2ccco2)cc1 was read as GDH-TPI inh 42.8*, Rv3671c protease -3.7, FadD28 FP inh -2.8, Mtb UGM inh -0.4, Mtb FBA inh -2.1 and Mtb bLac sens -0.8.
For Cc1ccc(SCc2cn3cccnc3n2)cc1 the results were GDH-TPI inh 10.2, Rv3671c protease 8.4, FadD28 FP inh -1.3, Mtb UGM inh -1.5, Mtb FBA inh -0.4 and Mtb bLac sens 2.1.
For CCC(C)n1c(=N)c(C#N)cc2c(=O)n3ccccc3nc21 (configuration not stated) the results were GDH-TPI inh -2.2, Rv3671c protease -7.8, FadD28 FP inh -0.9, Mtb UGM inh -2.1, Mtb FBA inh 15.5 and Mtb bLac sens -6.0.
CCOC(=O)[C@H]1[C@H]2COc3cc(OC)ccc3[C@@H]2N2C(=O)[C@@H](CO)NC(=O)[C@@]12C was read as Rv3671c protease 6.3, Mtb UGM inh 0.9 and Mtb bLac sens -5.0.
Screening c1ccc(Oc2ccc(-c3ccn[nH]3)cc2)cc1 returned GDH-TPI inh -2.6, Rv3671c protease -1.8, FadD28 FP inh -6.5, Mtb UGM inh -0.8, Mtb FBA inh -1.8 and Mtb bLac sens 2.7.
C=CCNC(=O)/C(=C\C=C\c1ccccc1)NC(=O)c1ccccc1Cl was read as GDH-TPI inh 31.3*, Rv3671c protease -9.0, FadD28 FP inh -3.8, Mtb UGM inh 2.1, Mtb FBA inh -3.2 and Mtb bLac sens -7.5.
Screening O=C(NCCN1CCOCC1)c1cc(-c2ccc(F)cc2)nc2ccccc12 returned GDH-TPI inh 12.7, Rv3671c protease -0.9, FadD28 FP inh -2.5, Mtb UGM inh 1.2, Mtb FBA inh 9.7 and Mtb bLac sens -4.7.
CCN(CC)S(=O)(=O)c1ccc2nc(NC(=O)c3ccco3)sc2c1 was read as GDH-TPI inh 19.0, Rv3671c protease 0.4, FadD28 FP inh -4.8, Mtb UGM inh -1.0, Mtb FBA inh 22.7 and Mtb bLac sens -2.3.
`CC(C)c1ccc(NC(=O)C2(C)Cc3c(-c4ccc(C(N)=O)cc4)ccnc3O2)cc1` (configuration not stated) gave GDH-TPI inh 0.9, FadD28 FP inh -2.6 and Mtb FBA inh -1.5.
For O=c1cc(-c2ccc(O)cc2)oc2ccccc12 the results were GDH-TPI inh 21.5, Rv3671c protease -6.9, FadD28 FP inh -1.7, Mtb UGM inh 2.6, Mtb FBA inh 3.2 and Mtb bLac sens -8.6.
Screening Cc1ccccc1Oc1nc2c(C)cccn2c(=O)c1/C=C(\C#N)C(=O)NC1CCS(=O)(=O)C1 (configuration not stated) returned GDH-TPI inh 10.0, Rv3671c protease 3.0, FadD28 FP inh -2.4, Mtb UGM inh -0.1, Mtb FBA inh 34.3* and Mtb bLac sens -7.9.
For CC(C)c1cccc(-c2csc(C(C)(O)c3ccc(F)c(F)c3)n2)c1 (configuration not stated) the results were GDH-TPI inh -4.5, FadD28 FP inh -4.2 and Mtb FBA inh -2.7.

Screens (PubChem BioAssay)
